Reference: PubChem BioAssay AID1345082 (National Center for Advancing Translational Sciences (NCATS), 2018)
Among all 94,000 compounds or so, about 4,000 (4.3%) were called active. Inconclusive results (about 29%) are left out. The call rests on the fitted dose curve; in most records, active means well fitted inhibition curve with a large enough effect; inconclusive means small, poorly fitted or top-dose-only effect; inactive means no such curve, though single readings can be large or run the other way. What follows is part of a selection rich in actives, with near analogues and random picks from the rest.

Test: Cytotoxic Profiling in NIH 3T3 Cell Line of Diverse Libraries Using Quantitative High-Throughput Screening; further: nearly all actives have a fitted effect of over 55% in size
Conditions: NIH 3T3 viability, CellTiter-Glo ATP luminescence, 48-72 h; series mostly up to 96.7 µM; activity change, negative = cytotoxicity: at the top concentration
Summary of the method: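 ATP-dependent luminescence (CellTiter-Glo) served as the viability signal for NIH 3T3 cells treated with compound for 48 or 72 hr at 37 °C.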
On the % scale 0 is the no-effect control and ±100 the full control effect; potency means the concentration at half of the fitted maximal effect.

SMILES | outcome | activity change, negative = cytotoxicity | Potency
COc1ccc(-c2ccc3ncc(Nc4cc(F)cc(N5CCOCC5)c4)n3n2)cn1 |  | -19.1% [at 138 µM] (inactive) | 
Cn1cc(CN2CC[C@H](c3nnc(-c4cccnc4)o3)C2)c2ccccc21 |  | -9.9% [at 138 µM] (inactive) | 
COc1cccc(CN2CC3(C2)C(=O)N(Cc2ccccc2F)C(=O)[C@@H]2C[C@@H](O)CN23)c1 |  | -5.45% (inactive) | 
COCCN1CCC(N2CCN(S(=O)(=O)c3ccccc3)CC2)C1=O (stereo not drawn) |  | -10.6% (inactive) | 
CC1(CNc2ccccc2)COc2ccc(C(=O)NCc3cccc(F)c3)cc2N1 (stereo not drawn) |  |  | 39.8 µM (active)
CC(C)c1nc(CCn2cc(-c3cncnc3)nn2)cs1 | inactive |  | 
O=c1c2c(n(Cc3ccccc3)n1-c1ccccc1)CN(Cc1ccn[nH]1)CC2 |  |  | 89.1 µM (active)
O=C(C[C@@H]1O[C@H](CNC(=O)C2CC2)[C@@H](O)[C@H]1O)NCCN1CCOCC1 |  | 2.3% [at 174 µM] (inactive) | 
CNC(=O)CCN(C)c1nccc(-c2ccc(C)nc2C)n1 |  | -18.6% (inactive) | 
Cn1cnc(S(=O)(=O)N[C@H]2CCN(C(=O)CSCC(=O)O)[C@H](C(=O)N[C@H](Cc3ccccc3)C(N)=O)C2)c1 |  | 0.91% (inactive) | 
O=C(NC[C@H]1COCc2nc3cc(C(F)(F)F)ccc3n21)c1cnccn1 |  | -12.6% [at 138 µM] (inactive) | 
CS(=O)(=O)N1Cc2ccccc2CC2(CCN(Cc3ccncc3)C2)C1 (stereo not drawn) |  | -28.9% (inactive) | 
Cc1ncccc1C(=O)N1CC2CC(C1)[C@H]1CCCC(=O)N1C2 (stereo partly drawn) | inactive |  | 
COc1cccc(CCC(=O)N2CCCC2c2nc(C3CCOCC3)no2)c1 (stereo not drawn) |  | -6.83% (inactive) | 
O=C(c1ccc(Cl)cc1)N1CCCC2(CNc3ncccc3[S+](=O)([O-])N2)C1 (stereo not drawn) |  | -20% (inactive) | 
Cc1nc(-c2cn(C3CCCN(C(=O)c4sccc4C)C3)nn2)no1 (stereo not drawn) |  | -3.14% (inactive) | 
CCC1CN(Cc2cn(-c3ccccc3)nc2-c2ccc(OC)cc2F)CCO1 (stereo not drawn) |  | -4.55% (inactive) | 
O=C(Nc1ccccc1)N1CCCC(c2nn(-c3ccccn3)c(=O)[nH]2)C1 (stereo not drawn) |  | -29.6% (inactive) | 
Cc1cc(C)c(-c2nc3ncccc3[nH]2)[nH]1 |  | -16.4% [at 174 µM] (inactive) | 

SMILES | outcome | activity change, negative = cytotoxicity | Potency
Cc1cccc(C(=O)N2CCCN(c3nnc4ccccn34)CC2)c1 |  | -8.72% (inactive) | 
Cc1cccc(C)c1-c1nc(C(=O)N2CCN(c3ncccn3)CC2)n2ccccc12 |  |  | 39.8 µM (active)
CNc1nc(C(=O)NCc2ccc3[nH]c(-c4ccc(F)cc4)c(C)c3c2)cs1 |  |  | 50.1 µM (active)
CC1=C[C@@H](CN(CC2CC2)CC2CC2)[C@H](C(C)C)C[C@H]1Cc1nc2c(C)cccc2[nH]1 |  |  | 79.4 µM (active)
COCC(=O)Nc1nc2c(s1)C[C@@H]1[C@](C)(CO)[C@H](O)CC[C@@]1(C)[C@@H]2CC(=O)NCCN1CCOCC1 |  | -5.42% (inactive) | 
O=C(Nc1ccccc1)O[C@@H]1CO[C@H]2[C@@H]1OC[C@@H]2NS(=O)(=O)c1cccc2cccnc12 |  | -22.1% (inactive) | 
O=S(=O)(NCC1CNCCOC1)c1ccc(F)c(F)c1F (stereo not drawn) |  | 2.03% (inactive) | 
CC(NC(=O)c1ccc(CN2C(=O)NC3(CCOCC3)C2=O)cc1)c1ccccc1 (stereo not drawn) |  | -3.56% (inactive) | 
O=C(NC1CCN(c2nc3ncccc3o2)CC1)c1ccc(F)cc1 |  | -19.8% [at 138 µM] (inactive) | 
CC(=O)N1CCC(C(=O)NCC2CCN(c3cc(-c4ccc(C)cc4)[nH]n3)CC2)CC1 |  | -19.3% (inactive) | 
CC(C)NC(=O)NC1CCCN(c2ccc3nnc(C4CC4)n3n2)C1 (stereo not drawn) |  | 2.65% [at 138 µM] (inactive) | 
O=C(NCc1cccnc1)c1nc(-c2ccc(Cl)nc2)c2cnccn12 |  | -19.1% (inactive) | 
Cc1oc(-c2cccs2)nc1CN1CCOC(Cc2ccccc2)C1 (stereo not drawn) |  | -23.1% (inactive) | 
CCCOc1cc(C)c2c(c1C)C[C@H](C(C)C(=O)N1CCOCC1)CC2 (stereo partly drawn) |  | -17.8% [at 174 µM] (inactive) | 
Cc1cccc(-c2cc(C3CCN(S(=O)(=O)c4ccc(C#N)cc4)CC3)[nH]n2)c1 |  |  | 14.1 µM (active)
COc1cc(F)ccc1-c1ccc(COc2ccc3c(cnn3CCC(=O)O)c2)cc1 |  | -21.2% [at 138 µM] (inactive) | 
O=C(CCn1cncn1)N1CCc2[nH]nc(-c3cccc4ccccc34)c2C1 |  | -1.41% (inactive) | 
CC[C@H]1CN(C(=O)Nc2ccccc2)CC[C@H]1CC(=O)Nc1ccccc1 |  | -17.9% [at 174 µM] (inactive) | 
Cc1nc2cnccn2c1C(=O)NC1CCCC1 | inactive |  | 
